High-throughput results (PubChem)
LmPK inhibitor: blocks Leishmania mexicana pyruvate kinase activity; Q27686; purified LmPK, Kinase-Glo ATP luminescence, 1 h; Potency, µM (series often up to 57.5 µM), actives largely listed as inhibitors; hit rate 0.37% among 290,000; AID 1721
Target sequence (Q27686 whole entry, looked up): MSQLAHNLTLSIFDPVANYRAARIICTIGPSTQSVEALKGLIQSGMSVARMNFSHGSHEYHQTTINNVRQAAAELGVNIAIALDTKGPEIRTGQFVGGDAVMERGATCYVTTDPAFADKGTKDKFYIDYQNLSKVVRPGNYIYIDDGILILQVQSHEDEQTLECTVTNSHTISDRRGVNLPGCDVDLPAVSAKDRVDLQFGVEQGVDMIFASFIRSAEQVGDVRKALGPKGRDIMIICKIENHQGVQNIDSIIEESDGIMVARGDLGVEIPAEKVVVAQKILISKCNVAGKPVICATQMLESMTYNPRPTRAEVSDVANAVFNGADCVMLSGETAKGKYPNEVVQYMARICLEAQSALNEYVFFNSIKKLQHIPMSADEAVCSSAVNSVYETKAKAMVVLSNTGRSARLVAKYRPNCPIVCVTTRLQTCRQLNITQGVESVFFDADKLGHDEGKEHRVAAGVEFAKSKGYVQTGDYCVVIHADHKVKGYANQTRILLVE
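Purified LmPK (0.1 nM) with 0.5 mM PEP and 0.1 mM ADP in imidazole buffer pH 7.2 with MgCl2/KCl, 1 h at room temperature. ATP formed was read by luciferase luminescence and normalized to no-enzyme and uninhibited controls.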
Shiga inhibitor: blocks Shiga toxin action in Vero cells. Vero cells, Shiga toxin protein synthesis inhibition reporter. inhibition, % at 38.7 µM. hit rate 9.2% among 290,000; in the data active = inhibition mostly above about 28%, no sharp cut-off; inactive = mostly below about 43%
Pf growth 48h: inhibits P. falciparum growth in the first generation, 48 h | Potency, µM (highest dose often 28.7 µM), actives largely listed as inhibitors | hit rate 5.9% among 310,000 | P. falciparum luciferase growth in erythrocytes, 48 h
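Luciferase-expressing parasites in RBCs, 2% Hct / 0.1% parasitemia final; RPMI 1640 + 0.5% Albumax; 37 C, 5% CO2, one generation; luminescence read-out, lower signal = inhibition.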
Pf growth 96h: P. falciparum growth inhibition at 96 hour, primary screen for plastid delayed-death inhibitors. hit rate 6.9% among 320,000. Potency, µM (series often up to 28.7 µM), most hits filed as inhibitors. AID 504834. P. falciparum luciferase reporter growth, 96 h
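Delayed-death screen, second-generation endpoint: infected erythrocytes, 2% hematocrit, 0.05% parasitemia final; 96 hours at 37 C, 5% CO2; luciferase detection reagent; luminescence decrease equals reduced growth.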
CHX counter: counter-screen for Shiga toxin inhibitors: cycloheximide protein synthesis inhibition; cell reporter, cycloheximide protein synthesis inhibition counterscreen; AID 2314; max response, %; hit rate 12% among 300,000; in the data active = max response mostly above about 13%, no sharp cut-off; inactive = mostly below about 14%; also: read at 38.3 µM for the half of the compounds with a filed dose
Large screens that a line does not name were inactive. This is a sample that favours compounds with a hit; in the whole collection about 22% have one here. Unless noted, calls follow the shape of the dose curve; as a rule, active = well fitted inhibition curve with a large enough effect; inconclusive = small, poorly fitted or top-dose-only effect, or another doubt; inactive = no such curve, though single readings can be large or run the other way.

O=C(COc1ccc2ccccc2c1)N1CCN(Cc2c[nH]c3ccccc23)CC1	Pf growth 48h 11.7µM, Pf growth 96h 3.29µM, CHX counter 16.9
CCCCOC(=O)Nc1nnc(C(C)C)s1	Shiga inhibitor 119, CHX counter 37
O=C(Cc1ccccc1)Nc1ccc2oc(-c3cccnc3)nc2c1	Shiga inhibitor 34 (no result: Pf growth 96h)
COCCCNC(=O)/C=C/c1ccc(Cl)cc1	Shiga inhibitor 50, CHX counter 21
C=C(C)CNC(=S)N/N=C/c1c(F)cccc1F	Pf growth 96h inconclusive
COC(=O)c1ccc(CC(=O)c2nc3ccccc3s2)cc1	Pf growth 96h inconclusive, CHX counter 20.3
Cc1oc2ccc(O)c(CN(C)C)c2c1C(=O)c1ccccc1	none
CC(C)(C)C(CN1CCCC1)OC(=O)c1ccccc1 (configuration not stated)	none
COc1cccc(CN(C)Cc2cc(=O)oc3c(C)c(C)ccc23)c1	CHX counter 16
CCCc1nc2nc(C)c(NS(=O)(=O)c3ccc([N+](=O)[O-])cc3)c(=O)n2[nH]1	none
CC1CCC2(CC1)NC(=O)N(NC(=O)C1CCN(C(=O)c3ccc(Cl)cc3)CC1)C2=O (configuration not stated)	none (no result: LmPK inhibitor, Shiga inhibitor, CHX counter)
CCN1C=CC(=C2C(=O)c3ccccc3C2=O)C=C1	LmPK inhibitor 13µM, Pf growth 48h inconclusive, Pf growth 96h inconclusive
Cc1ccc([N+](=O)[O-])cc1Nc1nc(N2CCCC2)nc(N2CCCC2)n1	none (no result: Shiga inhibitor)
Cc1ccccc1C(=O)Nc1ccc(S(=O)(=O)N2CCOCC2)cc1	none
CCOC(=O)c1c(C)[nH]c(C)c1S(=O)(=O)NCC(=O)Nc1ccccn1	none
Fc1cccc(Cl)c1CSc1nnc(-c2ccncc2)o1	Shiga inhibitor 57, CHX counter 36
O=C(COC(=O)CCC1CCCC1)Nc1ccc(F)cc1	none (no result: LmPK inhibitor, Shiga inhibitor, CHX counter)
COc1ccc(-c2nc3n(n2)C(c2cccnc2)C(C(N)=O)=C(C)N3)cc1 (configuration not stated)	Pf growth 96h 11.7µM
CC(C)C(=O)NNC(=O)C1CC1(c1ccccc1)c1ccccc1 (configuration not stated)	none (no result: Pf growth 48h)
COc1ccc(N(C(=O)c2snc(C(N)=O)c2N)C(C(=O)NC2CCCCC2)c2ccc(F)cc2)c(OC)c1 (configuration not stated)	Pf growth 48h inconclusive
Cc1ccc(NC(=O)c2ccc(NS(=O)(=O)c3ccc4[nH]c(=O)[nH]c4c3)cc2)nc1	none (no result: LmPK inhibitor, Shiga inhibitor, CHX counter)
COc1ccc(NC(=O)CC2C(=O)N(Cc3ccccc3)C(=S)N2CCN2CCOCC2)cc1 (configuration not stated)	Pf growth 48h inconclusive, Pf growth 96h inconclusive
Clc1ccccc1/C=N/c1cc(-c2ccccc2)nn1-c1ccccc1	Shiga inhibitor 52, Pf growth 48h inconclusive, CHX counter 33
Cc1c(C(=O)Nc2ccc3nc(N4CCOCC4)sc3c2)oc2ccccc12	Pf growth 48h 10.4µM, Pf growth 96h inconclusive (no result: LmPK inhibitor, Shiga inhibitor, CHX counter)
Cc1ccn2c(-c3csc(NCc4ccccc4)n3)c(C)nc2c1	Pf growth 48h 13.1µM
CC(C)c1ccc(C(N)=S)cc1	none
O=C(/C=C/Nc1nccs1)C(F)(F)Cl	Shiga inhibitor 102, CHX counter 35
CN(C)c1ccc(S(=O)(=O)NCC(=O)OCC(=O)Nc2cc(Cl)cc(Cl)c2)cc1[N+](=O)[O-]	none
Cc1ccc(C(=O)Nc2ccc(S(=O)(=O)NC3=NCCCCC3)cc2)cc1S(=O)(=O)N1CCOCC1	Pf growth 48h 2.3µM, Pf growth 96h 13µM (no result: LmPK inhibitor, Shiga inhibitor, CHX counter)
COc1ccc(C(C)=O)c(OC(=O)c2ccc(OC)c(OC)c2)c1	none
COc1ccc(-n2c(C)nn(CCOc3ccccc3)c2=O)cc1	Shiga inhibitor 58, CHX counter 28
CCOc1ccc2nc(NC(=O)Nc3ccccc3)sc2c1	CHX counter 22 (no result: Pf growth 48h)
Cc1c(C)n(Cc2ccccc2)c2ncnc(NN)c12	CHX counter 14.8
CCc1ccc(CN(C)C(=O)c2ccc3c(c2)OCCO3)cc1	none
CCCCCC(=O)Nc1ccc(S(=O)(=O)Nc2nccnc2OC)cc1	Pf growth 96h 2.33µM
COc1ccc(/C=N/N2CCOCC2)cc1Cn1cc([N+](=O)[O-])cn1	CHX counter 15
O=C(Cc1ccccc1)Nc1ccc(NC(=O)C2CC2)nc1	none
Cc1ccc(C2=NCCn3nc4cc([N+](=O)[O-])ccc4c32)cc1	Pf growth 48h inconclusive (no result: LmPK inhibitor, Shiga inhibitor, CHX counter)
CCC(=O)Nc1nc(C)c(-c2csc(Nc3cccc(C(=O)O)c3)n2)s1	Pf growth 96h inconclusive
Cc1cccc(N(C(=O)Nc2ccc(Cl)cc2)C2=NCC(C)S2)n1 (configuration not stated)	Pf growth 96h inconclusive, CHX counter 20
CCCC(C)NC(=O)c1sc2nc3n(c(=O)c2c1C)CCC3 (configuration not stated)	CHX counter 17
CCOc1cccc(-c2cc(=O)[nH][nH]2)c1	none
CCOC(=O)CSc1nc(=O)n2cc(C)ccc2n1	CHX counter 17.3
O=C(Nc1ccc(Nc2ccccc2)cc1)Nc1ccccc1Cl	Shiga inhibitor 97, CHX counter 41
COC(=O)/C=C/c1cnc2ccccc2c1	Shiga inhibitor 118, CHX counter 36
COc1ccc(C(NC(=O)/C=C/c2ccco2)c2ccc(OC)cc2)cc1	Pf growth 48h 10.4µM, Pf growth 96h 2.33µM
CN(C)CCCN(C(=O)c1ccc2c(c1)CCCC2)c1nc2cc3c(cc2s1)OCO3	Pf growth 48h 12µM, Pf growth 96h 2.3µM
Cc1ccc(C)c(-c2cc(C(=O)Nc3sc(C)c(C)c3C(N)=O)c3ccccc3n2)c1	Pf growth 48h inconclusive, Pf growth 96h 10µM
CN(C)CC(O)CN1C(=O)N(CN2C(=O)N(CC(O)CN(C)C)C(=O)C2(C)C)C(C)(C)C1=O (configuration not stated)	none
Cc1cccc(N2CN=c3s/c(=C\c4ccncc4)c(=O)n3C2)c1	none
COc1cccc(-c2nn(-c3ccccc3)cc2C(=O)O)c1	none
CCOC(=O)CC1(CC(=O)OCC)NC(=O)c2c(C)sc(C(=O)OCC)c2N1	Pf growth 96h 3.7µM
COc1ccc(-c2cccc(-c3cc(=O)oc4ccc(C(C)(C)C)cc34)c2)cc1	none (no result: LmPK inhibitor, Pf growth 48h, Pf growth 96h)
CC1=CS/C(=C(/C#N)C(=O)N2CCCCC2)N1c1ccccc1	none
CC(=O)Nc1ccc(CN2CCCN(C)CC2)cc1	none
COc1ccc(C(=O)NC2CCCc3ccccc32)cc1OC1CCN(C(C)=O)CC1 (configuration not stated)	Pf growth 96h inconclusive
CCn1c(=O)c2sccc2n(Cc2ccc(C)cc2)c1=O	none
Cc1ccc(-c2cc(C(=O)Nc3cc(C)ccc3C)[nH]n2)c(O)c1	Shiga inhibitor 30, Pf growth 48h inconclusive, Pf growth 96h inconclusive, CHX counter 18
CC(=O)C(/C=N/c1cc(-c2ccc(C)cc2)nn1-c1ccccc1)=C(\C)O	Shiga inhibitor 93, CHX counter 56
CC(=O)Nc1ccc(S(=O)(=O)NC2=C(N3CCN(Cc4ccccc4)CC3)C(=O)c3ccccc3C2=O)cc1	Pf growth 96h 1.2µM (no result: Pf growth 48h)
